# Screening data deposited in PubChem by The Scripps Research Institute Molecular Screening Center.
# This is a sample that favours compounds with a hit; in the whole collection about 2.2% have one here.
# S1P1 agonist – S1P1 (human) receptor agonism | P21453 | S1P1 agonist cell-based reporter assay | activation, % at 4.5 µM | 16,000 tested, 1.5% active | AID 1044; in the data active means activation above about 80%
# Target sequence (P21453 whole entry, looked up): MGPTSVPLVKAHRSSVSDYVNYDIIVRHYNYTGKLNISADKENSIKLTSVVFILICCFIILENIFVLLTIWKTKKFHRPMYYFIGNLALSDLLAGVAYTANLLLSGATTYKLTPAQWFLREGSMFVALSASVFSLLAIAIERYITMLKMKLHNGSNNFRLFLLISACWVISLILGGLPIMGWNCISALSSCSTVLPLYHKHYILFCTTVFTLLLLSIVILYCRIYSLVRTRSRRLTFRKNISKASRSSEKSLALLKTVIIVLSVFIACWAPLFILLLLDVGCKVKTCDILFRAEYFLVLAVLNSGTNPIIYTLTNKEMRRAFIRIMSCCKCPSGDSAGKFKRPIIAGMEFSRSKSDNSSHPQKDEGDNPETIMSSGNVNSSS
# rat GALR2 agon – activates the rat galanin receptor 2 | O08726 | 16,000 tested, 0.5% active | cell-based GALR2 agonist screen | AID 833 | activation, % at 10 µM; in the data active means activation above about 15%
# Starred values were filed as active, the others as inactive.
SMILES,S1P1 agonist,rat GALR2 agon
FC(F)(F)c1ccn(-c2nc(-c3ccccc3)ns2)n1,5,-6
Cc1ccc(NC(=O)c2c(F)cccc2Cl)cc1NS(C)(=O)=O,6,-7
O=c1c2cccc3cccc(sc4cccc5cccc1c54)c32,4,-8
NC(=O)CNC(=O)c1cccc(Cl)c1,-22,-7
Cc1c(C(=O)NNc2cc(C(F)(F)F)ccc2Cl)n(C)oc1=O,19,-5
CCN1CCCC1CNC(=O)NC(=O)c1ccc([N+](=O)[O-])cc1 (stereo unspecified),85*,-4
CC(=O)c1ccc(Cl)c(NC(=O)Nc2ccc(Cl)cc2)c1,14,-5
O=S(=O)(c1cccs1)N1CCCN(CCc2ccccc2)CC1,-28,-1
Cc1ccc(Cl)cc1NC(=S)N(CCC#N)/N=C/c1ccc2c(c1)OCO2,9,-7
CCOC(=O)Cn1c(=O)c2ccsc2c2c(C#N)c(SC)sc21,-15,139*
N#Cc1ccc(S(=O)(=O)c2ccc(Cl)cc2)nc1,30,-9
c1ccc(-c2[nH]c3ccccc3c2-c2ccccc2)cc1,-14,-8
COc1ccc(-c2noc(-c3ccccc3C(=O)O)n2)cc1,4,-7
Cc1cc(NS(=O)(=O)c2ccc(C(F)(F)F)cc2Cl)no1,-15,-1
CCOC(=O)c1cnn(-c2nc(-c3ccccc3)cs2)c1C(F)(F)F,82*,-8
Cc1cc(NC(=O)C(Cl)Cl)n(-c2ccccc2)n1,-12,-3
Cc1cc(C)c(C(=O)Nc2cccnc2)c(CC(C)(C)C(=O)O)c1,82*,-6
O=C(NCCc1ccncc1)c1cccs1,-3,-6
CC1(C)CC(=O)C=C(SCc2ccc([N+](=O)[O-])cc2)S1,1,-8
COc1ccc(Oc2ccc([N+](=O)[O-])cc2)cc1,3,-7
O=C1NC(=S)S/C1=C\c1cc([N+](=O)[O-])ccc1Sc1ccc(C(F)(F)F)cn1,108*,-3
Cc1nc(C(=O)NCC(=O)c2cccc(Cl)c2)c(C(F)(F)F)o1,92*,-1
CCOC(=O)C(=CNc1ccccc1-c1nnc(-c2ccc(Cl)cc2)o1)C(=O)OCC,-17,-11
Cn1nc(C(C)(C)C)cc1C(=O)NCc1ccc2c(c1)OCO2,84*,0
COc1ccc(CCNC(C#N)c2ccco2)cc1OC (stereo unspecified),105*,-12
SMILES,S1P1 agonist,rat GALR2 agon
O=[N+]([O-])c1ccc(SC2=NCCS2)c([N+](=O)[O-])c1,113*,-8
COc1cc(NC(=O)c2ccc([N+](=O)[O-])o2)cc(C(F)(F)F)c1,-28,-1
O=C(Nc1ccc(C(F)(F)F)cc1)c1ccno1,-3,-4
N#Cc1c2ccccc2cn1Cc1cccc(Cl)c1,93*,-7
Cc1c(CNS(=O)(=O)c2cc(C(F)(F)F)cc(C(F)(F)F)c2)sc2ccccc12,-44,-9
Cc1ccc(C(=O)NNC(=O)c2sc(-c3csc(C)n3)nc2C)cc1,2,-8
O=C(/C=C/Sc1ccc(Cl)cc1)c1cccs1,-13,-11
COc1cccc(-c2nc(C)c(C(C)=O)c(SCc3ccccc3)n2)c1,-22,-4
N#C/C(=N\Nc1cccc(C(F)(F)F)c1)S(=O)(=O)c1ccsc1,97*,-10
C#CC(CC)(CC)N=Cc1cc(Br)ccc1OCC,123*,-6
NCCCNc1ncc(C(F)(F)F)cc1Cl,-15,-8
COc1cc(NC(=S)NC(=O)c2ccccc2)c(OC)cc1Cl,-15,2
COc1ccc(CCN2CC(C(=O)O)CC2=O)cc1OC (stereo unspecified),-12,-4
CCCc1cnc(N2CCN(CC(=O)Nc3ccccc3)CC2)nc1,-4,-5
O=C(CSCC(=O)Nc1ccc(OC(F)(F)F)cc1)NNC(=O)Nc1ccccc1,-16,-4
Cc1c(S(=O)(=O)c2ccc(Cl)cc2)csc1C(=O)Nc1ccc2c(c1)COCO2,35,-1
COc1ccc(CCN2C(=O)CSC2=Nc2ccc(C(C)C)cc2)cc1OC,108*,-8
Cc1ccc(C(=O)CC#N)cc1,-24,-6
O=C(NCC(O)COCc1ccccc1)c1ccccc1 (stereo unspecified),4,29*
O=C1CNC(=S)N1Cc1ccccn1,-8,-4
CCSC(SCC)[C@@H](O)[C@H](O)[C@H](O)[C@@H](O)CO,7,-4
Cc1nnc(SCc2ccc([N+](=O)[O-])cc2)s1,-2,-4
Cc1nc(C(F)(F)F)c(C(=O)O/N=C(\N)c2cccc(C(F)(F)F)c2)s1,99*,-8
Cn1cc(S(=O)(=O)NCc2ccc3c(c2)OCO3)c(C(F)(F)F)n1,12,0
